Data as given in PubChem BioAssay (NCATS).
“And” between values parts separate entries of the source, which are not always exact repeats. Identical values can stand only once. Results filed as inconclusive are left out. The source made the active and inactive calls. Unless noted, calls come from the whole dose curve; as a rule, active = well fitted curve in the direction sought with a large enough effect; inconclusive = small, poorly fitted or top-dose-only effect, or another doubt; inactive = no such curve, though single readings can be large; an effect the other way counts as inactive or inconclusive.

Key:
[1] = molecular target: Nuclear receptor subfamily 1 group I member 3 (Homo sapiens) (UniProt Q14994); experiment: Primary qHTS for agonist of constitutive androstane receptor (CAR) against the NCATS DSHEA and TCM libraries (AID 1794839);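 note: HepG2 cells expressing human CAR with a CYP2B6 reporter plus PK11195 antagonist; luciferase reporter luminescence read with ONE-Glo; 0% is about no effect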
Chain of Nuclear receptor subfamily 1 group I member 3 (Homo sapiens) (Q14994 whole entry, looked up): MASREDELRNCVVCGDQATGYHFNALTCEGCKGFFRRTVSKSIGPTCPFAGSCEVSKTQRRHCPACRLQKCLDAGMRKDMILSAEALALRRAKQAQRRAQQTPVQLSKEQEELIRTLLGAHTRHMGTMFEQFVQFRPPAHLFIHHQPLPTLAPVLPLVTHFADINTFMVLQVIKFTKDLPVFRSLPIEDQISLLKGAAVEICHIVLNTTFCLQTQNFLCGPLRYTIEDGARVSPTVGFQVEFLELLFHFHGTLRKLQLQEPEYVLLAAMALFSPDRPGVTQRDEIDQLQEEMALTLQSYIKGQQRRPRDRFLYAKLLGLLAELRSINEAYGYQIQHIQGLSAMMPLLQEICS
Procedure, shortened: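 Agonist mode in presence of hCAR antagonist PK11195 (0.75 µM final): test substances, 24 h, 37 °C, on HepG2-CYP2B6-hCAR cells. Same-well readouts: fluorescence viability, then ONE-Glo luminescence; CITCO as reference agonist.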

[2] = molecular target: Cytochrome P450 3A4 (Homo sapiens) (UniProt P08684); experiment: qHTS for inhibitors of CYP3A4 against the NCATS DSHEA and TCM libraries (AID 1919971);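 note: % is set by controls: 0 for no effect and ±100 for the full control effect; inhibition lowers luminescence from luciferin made by CYP3A4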
Chain of Cytochrome P450 3A4 (Homo sapiens) (P08684 whole entry, looked up): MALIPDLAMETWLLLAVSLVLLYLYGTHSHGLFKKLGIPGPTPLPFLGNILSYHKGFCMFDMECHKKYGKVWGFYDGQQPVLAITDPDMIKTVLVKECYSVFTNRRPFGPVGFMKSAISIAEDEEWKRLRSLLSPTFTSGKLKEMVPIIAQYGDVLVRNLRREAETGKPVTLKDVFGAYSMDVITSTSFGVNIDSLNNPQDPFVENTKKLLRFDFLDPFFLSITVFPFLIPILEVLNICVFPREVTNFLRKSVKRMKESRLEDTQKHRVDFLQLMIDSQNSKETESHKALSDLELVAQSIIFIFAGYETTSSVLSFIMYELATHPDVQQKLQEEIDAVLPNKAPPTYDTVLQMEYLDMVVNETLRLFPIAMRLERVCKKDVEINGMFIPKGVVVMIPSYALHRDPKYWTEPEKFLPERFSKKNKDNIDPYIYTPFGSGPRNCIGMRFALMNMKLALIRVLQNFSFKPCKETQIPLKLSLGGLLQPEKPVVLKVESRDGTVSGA
Procedure, shortened: (§1)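 Luminescent P450-Glo readout. Enzyme plus pro-luciferin substrate in manufacturer buffer (typically 100 mM KPO4); 15 min RT preincubation; 1x NADPH regenerating system, 30-45 min RT in the dark; detection reagent 30 min.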

[3] = molecular target: Cytochrome P450 2C9 (Homo sapiens) (UniProt P11712); experiment: qHTS for inhibitors of CYP2C9 against the NCATS DSHEA and TCM libraries (AID 1919973); note: potency is the fitted concentration of half-maximal effect
Chain of Cytochrome P450 2C9 (Homo sapiens) (P11712 whole entry, looked up): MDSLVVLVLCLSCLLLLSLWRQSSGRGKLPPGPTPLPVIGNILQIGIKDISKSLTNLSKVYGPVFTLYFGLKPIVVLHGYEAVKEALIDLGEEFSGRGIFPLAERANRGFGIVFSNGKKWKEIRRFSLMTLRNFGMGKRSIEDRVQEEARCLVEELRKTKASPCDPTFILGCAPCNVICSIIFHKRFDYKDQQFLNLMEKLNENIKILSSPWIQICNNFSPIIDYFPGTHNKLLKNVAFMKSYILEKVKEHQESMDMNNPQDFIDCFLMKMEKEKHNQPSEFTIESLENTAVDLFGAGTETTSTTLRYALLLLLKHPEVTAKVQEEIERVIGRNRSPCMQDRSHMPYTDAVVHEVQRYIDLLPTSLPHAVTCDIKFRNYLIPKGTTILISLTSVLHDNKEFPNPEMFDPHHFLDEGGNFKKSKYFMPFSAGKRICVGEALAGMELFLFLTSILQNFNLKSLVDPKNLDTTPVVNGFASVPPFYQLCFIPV
Procedure, shortened: as §1

[4] = S16 Schwann cell viability assay (CellTiter-Glo assay) (AID 624031);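 note: cellular ATP luminescence as a viability measure; plate controls were DMSO-treated cells for no effect and cell-free wells for full effect; nearly all actives have a fitted effect of over 70% in size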
Procedure, shortened: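 Untransfected S16 rat Schwann cells; compound 24 h, 37 °C/5% CO2; CellTiter-Glo ATP luminescence. % activity vs no-cell wells and DMSO controls (0%); concentration-effect curves classed by r2, response magnitude, activity.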

[5] = tested on: 7G8; experiment: qHTS profiling for inhibitors of Plasmodium falciparum proliferation (AID 504749);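 note: 0% = DMSO vehicle and full inhibition = artemisinin control; nearly all actives have a fitted effect of over 60% in size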; conditions: P. falciparum in erythrocytes, SYBR Green DNA, 72 h; series mostly up to 12.8 µM
Procedure, shortened: (§2)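 Readout was DNA-dye fluorescence from lysed cultures, ex 485/em 535 nm. Parasitized red cells had grown 72 h with compound; data scaled between 0.29 uM artemisinin and DMSO wells and corrected using vehicle-only plates.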

[6] = tested on: CP215; experiment: as above; conditions: P. falciparum in erythrocytes, SYBR Green DNA, 72 h; series mostly up to 28.7 µM
Procedure, shortened: as §2

[7] = tested on: ICS; experiment: as above; conditions: P. falciparum in erythrocytes, SYBR Green DNA, 72 h; series mostly up to 12.8 µM
Procedure, shortened: as §2

[8] = tested on: P93_24; experiment: as above; conditions: P. falciparum in erythrocytes, SYBR Green DNA, 72 h; series mostly up to 12.8 µM
Procedure, shortened: as §2

[9] = Cell Viability - LYMP2-003 (AID 965);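 note: cells exposed to compounds for 24 h before reading; 0% = DMSO only and full effect = 92 µM tetraoctylammonium bromide; nearly all actives have a fitted effect of over 50% in size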
Procedure, shortened: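 CellTiter-Glo luminescence quantified ATP loss after 24 h compound treatment of LYMP2-003 lymphoblastoid cells at 37 C. Titration series were fitted with the standard Hill equation to give AC50.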

[10] = molecular target: DNA dC->dU-editing enzyme APOBEC-3G (Homo sapiens) (UniProt Q9HC16); experiment: qHTS for inhibitors of Vif-A3G interactions: Validation (AID 588379); note: 0% is about no effect
Chain of DNA dC->dU-editing enzyme APOBEC-3G (Homo sapiens) (Q9HC16 whole entry, looked up): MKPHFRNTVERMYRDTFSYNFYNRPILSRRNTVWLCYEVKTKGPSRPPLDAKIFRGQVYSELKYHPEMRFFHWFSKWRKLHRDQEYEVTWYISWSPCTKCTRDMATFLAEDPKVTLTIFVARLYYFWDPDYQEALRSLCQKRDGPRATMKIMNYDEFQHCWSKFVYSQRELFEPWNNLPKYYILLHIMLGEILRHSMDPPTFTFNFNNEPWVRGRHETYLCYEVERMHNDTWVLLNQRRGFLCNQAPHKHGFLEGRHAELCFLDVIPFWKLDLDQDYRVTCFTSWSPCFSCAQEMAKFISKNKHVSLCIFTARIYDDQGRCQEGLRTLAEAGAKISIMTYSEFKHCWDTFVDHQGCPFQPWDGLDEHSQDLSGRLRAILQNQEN
Procedure, shortened: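 HeLa cells stably expressing Vif and A3G-eYFP, 700 cells/well, incubated overnight at 37 deg C, then exposed to compound overnight at 37 deg C. Inhibition of Vif-mediated degradation read as increased yellow fluorescence (Ex 488/Em 500-530) by laser-scanning cytometry.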

[11] = molecular target: Glucocorticoid receptor (Homo sapiens) (UniProt P04150); experiment: qHTS assay for small molecule agonists of glucocorticoid receptor signaling (AID 588532; active = well fitted curve in the direction sought with a large enough effect in the signal ratio, with a control signal flat; the % refers to the signal ratio;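 note: 100% = dexamethasone at 0.1 µM and 0% = DMSO only wells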); conditions: HeLa MMTV-bla, beta-lactamase ratio, agonist, 18 h; stronger effect = higher value; percent of dexamethasone control, DMSO zero
Chain of Glucocorticoid receptor (Homo sapiens) (P04150 whole entry, looked up): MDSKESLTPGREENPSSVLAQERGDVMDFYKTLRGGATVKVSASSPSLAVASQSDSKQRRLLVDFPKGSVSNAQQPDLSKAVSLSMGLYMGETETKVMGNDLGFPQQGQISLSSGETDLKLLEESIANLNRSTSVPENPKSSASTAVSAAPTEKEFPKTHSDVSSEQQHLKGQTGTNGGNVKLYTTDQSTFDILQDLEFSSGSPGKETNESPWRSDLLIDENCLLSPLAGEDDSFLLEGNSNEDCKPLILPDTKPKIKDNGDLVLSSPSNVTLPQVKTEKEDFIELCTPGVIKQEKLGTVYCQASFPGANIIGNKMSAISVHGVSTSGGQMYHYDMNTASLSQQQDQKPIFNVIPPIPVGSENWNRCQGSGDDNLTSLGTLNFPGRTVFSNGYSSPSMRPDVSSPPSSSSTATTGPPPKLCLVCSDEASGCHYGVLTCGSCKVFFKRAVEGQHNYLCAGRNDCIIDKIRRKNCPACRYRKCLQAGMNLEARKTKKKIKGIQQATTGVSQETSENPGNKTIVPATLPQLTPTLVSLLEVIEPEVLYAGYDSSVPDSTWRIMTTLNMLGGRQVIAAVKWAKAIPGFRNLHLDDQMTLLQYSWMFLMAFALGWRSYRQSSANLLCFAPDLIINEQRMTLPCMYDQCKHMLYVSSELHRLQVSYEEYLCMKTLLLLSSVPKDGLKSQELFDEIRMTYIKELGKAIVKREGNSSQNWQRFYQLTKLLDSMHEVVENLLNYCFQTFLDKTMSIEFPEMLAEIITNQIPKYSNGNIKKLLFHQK
Procedure, shortened: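 HeLa GRE-bla reporter cells; 18 h compound exposure at 37 C; 2 h CCF4 loading at room temperature; fluorescence at 460 and 530 nm; EC50 by Hill equation.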

[12] = molecular target: Glucocorticoid receptor (Homo sapiens) (UniProt P04150); experiment: qHTS assay for small molecule antagonists of glucocorticoid receptor signaling (AID 588533; active = well fitted inhibition curve with a large enough effect in the signal ratio, with a control signal flat, not every such curve was filed as active; the % refers to the signal ratio;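 note: cells stimulated with 2 nM dexamethasone as agonist; % is set by controls: 0 for no effect and ±100 for the full control effect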)
Procedure, shortened: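 Antagonist-mode qHTS: compound titrations added to GRE-bla HeLa cells, then dexamethasone 2 nM final; 18 h, 37 C. CCF4 FRET fluorescence normalized to dexamethasone and DMSO; IC50 from Hill fit.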

[13] = qHTS assay for small molecule antagonists of peroxisome proliferator-activated receptor delta signaling (AID 588535; active = well fitted inhibition curve with a large enough effect in the signal ratio, with a control signal flat, not every such curve was filed as active; the % refers to the signal ratio;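 for max response: cells co-treated with a PPAR-delta agonist as stimulator during compound exposure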); conditions: HEK293T PPARd-UAS-bla, beta-lactamase FRET ratio, 18 h; 460 nm channel
Procedure, shortened: (§3)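 Cells were seeded at 4000 per well in assay medium containing 2% charcoal/dextran FBS and held 5 hrs at 37 C. Compounds were then added for 18 hrs. CCF4 substrate was applied for 2 hrs at room temperature before fluorescence reading.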

[14] = molecular target: Peroxisome proliferator-activated receptor delta (Homo sapiens) (UniProt Q03181); experiment: as above
Chain of Peroxisome proliferator-activated receptor delta (Homo sapiens) (Q03181 whole entry, looked up): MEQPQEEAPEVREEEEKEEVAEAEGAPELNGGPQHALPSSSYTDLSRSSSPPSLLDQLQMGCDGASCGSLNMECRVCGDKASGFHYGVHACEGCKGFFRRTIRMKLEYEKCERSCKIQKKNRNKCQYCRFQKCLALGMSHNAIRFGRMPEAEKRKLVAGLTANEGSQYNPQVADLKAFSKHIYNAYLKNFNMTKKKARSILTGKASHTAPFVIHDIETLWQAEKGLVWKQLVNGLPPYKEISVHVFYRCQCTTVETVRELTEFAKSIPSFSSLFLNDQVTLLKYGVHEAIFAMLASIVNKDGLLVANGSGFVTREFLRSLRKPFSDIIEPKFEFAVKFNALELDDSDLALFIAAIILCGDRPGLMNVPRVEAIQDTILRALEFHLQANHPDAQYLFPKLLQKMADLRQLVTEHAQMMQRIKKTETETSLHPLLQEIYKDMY
Procedure, shortened: as §3

[15] = qHTS assay for small molecule activators of the nuclear factor-kappa B (NF-kB) signaling pathway (AID 651749; active = well fitted activation curve with a large enough effect in the signal ratio; the % refers to the signal ratio; note: % of control where 0% means no effect); conditions: NF-kB-bla ME-180 cells, beta-lactamase FRET ratio, 16 h; stronger effect = higher value
Procedure, shortened: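 Incubation lasted 16 hr at 37C in 5% CO2 after 23 nL compound addition to ME-180 NF-kB-bla cells. Activation appears as beta-lactamase-mediated FRET loss.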

[16] = qHTS assay for small molecule activators of the human pregnane X receptor (PXR) signaling pathway (AID 720659; call rule not given here; note: 0% is about no effect)
[17] = molecular target: Bile acid receptor (Homo sapiens) (UniProt Q96RI1); experiment: qHTS assay for small molecule antagonists of farnesoid X receptor signaling (AID 588526; calls by dose curve; note: % is set by controls: 0 for no effect and ±100 for the full control effect)
Chain of Bile acid receptor (Homo sapiens) (Q96RI1 whole entry, looked up): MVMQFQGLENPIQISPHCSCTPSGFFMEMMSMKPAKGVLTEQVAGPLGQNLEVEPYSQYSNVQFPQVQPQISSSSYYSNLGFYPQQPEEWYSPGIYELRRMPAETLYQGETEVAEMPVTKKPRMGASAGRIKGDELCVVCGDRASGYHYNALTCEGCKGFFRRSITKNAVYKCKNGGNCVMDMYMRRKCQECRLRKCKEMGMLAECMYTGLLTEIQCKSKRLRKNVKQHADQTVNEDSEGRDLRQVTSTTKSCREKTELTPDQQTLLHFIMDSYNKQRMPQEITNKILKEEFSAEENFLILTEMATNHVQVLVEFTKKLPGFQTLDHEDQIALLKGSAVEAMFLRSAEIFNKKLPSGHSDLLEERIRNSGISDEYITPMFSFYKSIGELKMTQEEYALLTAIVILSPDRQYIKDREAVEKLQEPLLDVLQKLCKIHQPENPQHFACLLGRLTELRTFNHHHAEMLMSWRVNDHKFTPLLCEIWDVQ
Procedure, shortened: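 Antagonist mode: titrated compounds tested against chenodeoxycholic acid stimulation (normalized to 50 uM CDCA and DMSO) in GeneBLAzer HEK293T cells for 16 h. Beta-lactamase read by CCF4 fluorescence; IC50 from Hill fits.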

[18] = qHTS assay for small molecule agonists of the antioxidant response element (ARE) signaling pathway (AID 651741; active = well fitted activation curve with a large enough effect in the signal ratio; the % refers to the signal ratio; note: % of control where 0% means no effect)
Procedure, shortened: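 HepG2 ARE-bla cells plated at 2,000 cells/well and incubated 5 h at 37 C/5% CO2 received 23 nL compound in DMSO. After 16 h at 37 C, LiveBLAzer B/G FRET substrate was applied for 2 h at room temperature and fluorescence read.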

[19] = tested on: DIV17; experiment: qHTS profiling for inhibitors of Plasmodium falciparum proliferation (AID 504749);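 note: 0% = DMSO vehicle and full inhibition = artemisinin control; nearly all actives have a fitted effect of over 60% in size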; conditions: P. falciparum in erythrocytes, SYBR Green DNA, 72 h; series mostly up to 12.8 µM
Procedure, shortened: as §2

COc1ccc2ccc(=O)oc2c1
inactive: outcome [1] | outcome [2] | Potency [3]

C[N+](C)(C)CC(O)CC(=O)O (configuration not stated)
inactive: Potency [4] | Potency [5] | Potency [6] | Potency [7] | Potency [8]

C=C[C@](C)(O)CCC=C(C)C
inactive: outcome [1]

C=C(C)[C@H]1CC=C(C)C(=O)C1
35.6% and 28.4%: max response [13]
inactive: outcome [9] | outcome [10] | activation [11] -5.14% and -7.53% | outcome [12] | outcome [14] | activation [15] -0.312% and 0.229% | outcome [1] | outcome [2] | Potency [3] | outcome [16]

C=CC(C)(O)CCC=C(C)C (configuration not stated)
inactive: outcome [10] | outcome [17] | activation [11] -2.85% and -11.4% | outcome [12] | Potency [18]

CN(C)CC/C=C1\c2ccccc2CSc2ccccc21
inactive: Potency [4]

O=c1ccc2ccc(O)cc2o1
active: Potency [3] 7.08 µM
inactive: outcome [1]

CN1[C@@H]2CC[C@H]1CC(OC(=O)[C@@H](O)c1ccccc1)C2 (some centres not stated)
inactive: Potency [5] | Potency [6] | Potency [19] | Potency [7] | Potency [8]

CN1CCCC[C@@H]1CCN1c2ccccc2Sc2ccc(S(C)=O)cc21 (some centres not stated)
inactive: Potency [4] | Potency [6] | Potency [19] | Potency [8]
